In PubChem BioAssay:
Activity calls are given as the source filed them.

Columns and labels:
[1] = tested on: Human papillomavirus type 1a protein E7 (residues 44-93); test: HPV1a E7 fragment binders on microarrays, primary screen, biochemical, small-molecule microarray, residues 44-93, 635 nm fluorescence (AID 1108); details: small-molecule microarray binding, fluorescence 635 nm; higher = more signal;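 further: E7 fragment applied at 1 µg/mL in TBST for 1 h at 4 C; score combines spot fluorescence with its signal to noise ratio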
[2] = modulators of HCV replicon luciferase signal, primary screen, HCV replication inhibitor project, Huh7 cells, luciferase reporter (AID 1109); details: 48 h, higher = more signal;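 further: huh7 hepatoma cells harbouring a luciferase neomycin HCV replicon reporter; luciferase luminescence as measure of HCV replicon replication; test concentration not given here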
[3] = biological target: Left-right determination factor 2 (Homo sapiens) (UniProt O00292); test: LEFTY2 binders on small-molecule microarrays, primary screen, biochemical, small-molecule microarray, 635 nm fluorescence scan (AID 1110); details: LEFTY2 binding, higher = more signal
[4] = biological target: Calmodulin-1 (Homo sapiens) (UniProt P0DP23); test: CALM1 binders on microarrays, EGTA buffer, profiling panel, biochemical, small-molecule microarray, Cy5-labelled CALM1 (AID 1111); details: Cy5-CALM1 binding fluorescence, higher = more signal;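 further: labelled calmodulin applied in Tris saline Tween buffer holding calcium plus EGTA and DTT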
[5] = biological target: Calmodulin-1 (Homo sapiens) (UniProt P0DP23); test: calcium-bound CALM1 binders on microarrays, profiling panel, artefact control for SMM control-protein annotation, biochemical, small-molecule microarray, Cy5-labelled CALM1, plus calcium (AID 1112); details: Cy5-CALM1 binding fluorescence, higher = more signal;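 further: score merges spot fluorescence with signal to noise from triplicate slides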
[6] = small-molecule microarray binders of probe aWnt5a, primary screen, biochemical, biotinylated probe, 635/667 nm fluorescence (AID 1113); details: higher = more signal;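 further: score merges 667 nm fluorescence intensity with signal-to-noise per printed feature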
[7] = small-molecule microarray binders of probe aShh, primary screen, biochemical, biotinylated probe, 635/667 nm fluorescence (AID 1114); details: higher = more signal;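 further: probe is biotin-labelled aShh protein from a stem cell growth factor screen; measures binding of labelled protein to compounds printed on the slide; score merges feature fluorescence at 667 nm with signal-to-noise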
[8] = small-molecule microarray binders of probe aNog, primary screen, biochemical, biotinylated probe, 635/667 nm fluorescence (AID 1115); details: higher = more signal;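 further: probe is biotinylated aNog protein used at 0.15 µg/mL for 1 h at 4 C; z-score combines 667 nm fluorescence of each spot with its signal to noise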
[9] = biological target: Torsin-1A-interacting protein 1 (Homo sapiens) (UniProt Q5JTV8); test: LAP1 binders from COS7 cell lysate, primary screen, small-molecule microarray, 635/667 nm fluorescence (AID 1116); details: COS7-hLAP1 lysate binding, 635 nm fluorescence, higher = more signal
[10] = biological target: Alpha-bungarotoxin (Bungarus multicinctus) (UniProt P60615); test: alpha-bungarotoxin binders on microarray, profiling panel, artefact control for SMM control protein annotation, biochemical, small-molecule microarray, Alexa647 label, 635/667 nm fluorescence (AID 1117); details: alpha-BTX-A647 binding fluorescence, higher = more signal
[11] = biological target: Albumin (Bos taurus) (UniProt P02769); test: bovine serum albumin binders on microarray, profiling panel, artefact control for SMM control protein annotation, biochemical, small-molecule microarray, Alexa647 label, 635/667 nm fluorescence (AID 1118); details: BSA-A647 binding, fluorescence 635 nm, higher = more signal;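 further: score merges 667 nm emission intensity and signal-to-noise per printed compound spot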
[12] = small-molecule microarray binders of probe aXIP, primary screen, biochemical, NeuroSMM set, 635/667 nm fluorescence (AID 1119); details: higher = more signal, called active from +8 up or from −8 down;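 further: probe is the protein aXip251-270 applied at 1 µg/mL to compound-printed slides; binding of probe to printed compounds measured as 667 nm fluorescence plus signal to noise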
[13] = small-molecule binders of probe aNOTCH3, primary screen, biochemical, small-molecule microarray, 635/667 nm fluorescence (AID 1120); details: higher = more signal;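 further: probe is a biotin-tagged antibody raised against NOTCH3 rather than NOTCH3 protein; score merges spot fluorescence near 667 nm with spot signal to noise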
[14] = small-molecule binders of probe aNOTCH2, primary screen, biochemical, small-molecule microarray, 635/667 nm fluorescence (AID 1121); details: higher = more signal;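 further: score merges feature fluorescence read at 667 nm with its signal to noise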
[15] = biological target: Carbonic anhydrase 2 (Homo sapiens) (UniProt P00918); test: CAII small-molecule binders, profiling panel, biochemical, small-molecule microarray, Alexa647-labelled CAII (AID 1122); details: CAII-A647 binding fluorescence, higher = more signal
[16] = COS7 lysate on small-molecule microarray, probe aHis, 635 nm (AID 1123); details: COS7 cell lysate, fluorescence, higher = more signal;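 further: z-score combines 667nm fluorescence intensity with signal-to-noise per printed compound spot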
[17] = compound binding in COS7 lysate, probe aLAP1, primary screen, cell lysate, small-molecule microarray (AID 1124); details: probe aLAP1, fluorescence, higher = more signal;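 further: lysate comes from COS7 cells expressing LAP1 and is applied at 0.3 µg/mL; score merges spot fluorescence near 667 nm with signal-to-noise over triplicate slides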
[18] = tested on: Sam68 (KHDRBS1); test: Sam68 small-molecule binders, primary screen, biochemical, small-molecule microarray, 635 nm fluorescence (AID 1125); details: small-molecule microarray binding, higher = more signal;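 further: score merges 667 nm channel intensity with signal to noise over triplicate slides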
[19] = tested on: Chordin-like protein 2 (CHRDL2); test: CHRDL2 small-molecule binders, primary screen, biochemical, small-molecule microarray, 635 nm fluorescence (AID 1126); details: small-molecule microarray binding, fluorescence 635 nm; higher = more signal;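 further: printed compound slides probed with Chrdl2 protein at 4 µg/mL for 1 h at 4 C; score merges 667 nm emission intensity with signal to noise over three replicate slides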
[20] = biological target: Concanavalin-A (Canavalia ensiformis) (UniProt P02866); test: ConA small-molecule binders, primary screen, artefact control for SMM control protein annotation, biochemical, small-molecule microarray, Alexa647 label, 635 nm (AID 1127); details: ConA-A647 binding fluorescence, higher = more signal;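 further: z combines 667 nm emission intensity with signal-to-noise across three replicate slides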
Sequence of Concanavalin-A (Canavalia ensiformis) (P02866 whole entry, looked up): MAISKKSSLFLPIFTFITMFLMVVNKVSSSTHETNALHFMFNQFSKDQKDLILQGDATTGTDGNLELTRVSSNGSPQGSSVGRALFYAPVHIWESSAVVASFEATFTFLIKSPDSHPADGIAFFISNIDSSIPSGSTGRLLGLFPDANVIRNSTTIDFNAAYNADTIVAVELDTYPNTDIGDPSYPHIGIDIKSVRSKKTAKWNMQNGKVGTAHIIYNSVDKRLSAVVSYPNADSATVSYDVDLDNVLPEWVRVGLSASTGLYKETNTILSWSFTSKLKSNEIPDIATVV

Sequence of Alpha-bungarotoxin (Bungarus multicinctus) (P60615 whole entry, looked up): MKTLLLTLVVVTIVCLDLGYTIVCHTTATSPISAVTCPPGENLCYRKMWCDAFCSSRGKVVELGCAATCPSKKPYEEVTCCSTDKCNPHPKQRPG
Sequence of Torsin-1A-interacting protein 1 (Homo sapiens) (Q5JTV8 whole entry, looked up): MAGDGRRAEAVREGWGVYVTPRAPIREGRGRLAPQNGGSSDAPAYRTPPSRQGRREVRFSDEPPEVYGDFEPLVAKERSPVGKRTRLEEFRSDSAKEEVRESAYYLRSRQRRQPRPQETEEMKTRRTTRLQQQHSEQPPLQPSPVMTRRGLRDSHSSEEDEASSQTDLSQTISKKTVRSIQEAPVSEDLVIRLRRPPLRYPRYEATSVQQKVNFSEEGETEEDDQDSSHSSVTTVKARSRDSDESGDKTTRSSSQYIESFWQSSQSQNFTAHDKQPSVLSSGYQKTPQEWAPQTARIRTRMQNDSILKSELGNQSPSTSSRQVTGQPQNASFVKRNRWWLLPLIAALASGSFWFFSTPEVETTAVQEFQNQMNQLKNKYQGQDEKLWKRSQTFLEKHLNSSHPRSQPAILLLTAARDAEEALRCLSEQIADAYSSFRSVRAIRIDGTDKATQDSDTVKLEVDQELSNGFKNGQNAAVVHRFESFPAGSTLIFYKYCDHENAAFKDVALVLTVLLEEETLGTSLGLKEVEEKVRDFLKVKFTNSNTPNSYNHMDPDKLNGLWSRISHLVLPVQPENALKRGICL
Sequence of Left-right determination factor 2 (Homo sapiens) (O00292 whole entry, looked up): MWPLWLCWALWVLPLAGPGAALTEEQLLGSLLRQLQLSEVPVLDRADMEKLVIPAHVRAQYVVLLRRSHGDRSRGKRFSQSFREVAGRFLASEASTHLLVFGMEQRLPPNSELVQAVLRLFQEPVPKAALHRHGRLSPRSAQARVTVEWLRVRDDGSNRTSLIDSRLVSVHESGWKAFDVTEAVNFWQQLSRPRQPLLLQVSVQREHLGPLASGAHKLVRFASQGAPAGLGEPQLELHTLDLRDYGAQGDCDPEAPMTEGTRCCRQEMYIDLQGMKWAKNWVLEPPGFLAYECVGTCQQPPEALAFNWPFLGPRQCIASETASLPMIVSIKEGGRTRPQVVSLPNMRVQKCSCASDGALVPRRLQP
Sequence of Albumin (Bos taurus) (P02769 whole entry, looked up): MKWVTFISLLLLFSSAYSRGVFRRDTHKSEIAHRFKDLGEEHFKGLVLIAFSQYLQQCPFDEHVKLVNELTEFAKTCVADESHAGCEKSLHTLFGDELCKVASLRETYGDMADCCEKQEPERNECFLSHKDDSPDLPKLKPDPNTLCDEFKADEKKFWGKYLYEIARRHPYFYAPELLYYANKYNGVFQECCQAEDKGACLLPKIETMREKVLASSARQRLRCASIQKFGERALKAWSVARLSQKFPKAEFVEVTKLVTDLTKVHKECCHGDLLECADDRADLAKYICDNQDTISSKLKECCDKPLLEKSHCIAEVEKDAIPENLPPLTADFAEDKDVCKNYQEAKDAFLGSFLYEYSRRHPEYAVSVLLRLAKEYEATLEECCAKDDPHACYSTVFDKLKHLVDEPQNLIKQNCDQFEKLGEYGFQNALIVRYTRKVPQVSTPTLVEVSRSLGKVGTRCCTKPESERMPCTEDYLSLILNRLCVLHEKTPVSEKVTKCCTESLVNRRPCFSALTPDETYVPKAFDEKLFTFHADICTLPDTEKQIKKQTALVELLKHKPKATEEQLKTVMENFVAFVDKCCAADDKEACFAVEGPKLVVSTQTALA

Row | SMILES | composite z-score [1] | z-score [2] | composite z-score [3] | composite z-score [4] | composite z-score [5] | composite z-score [6] | composite z-score [7] | composite z-score [8] | composite z-score [9] | composite z-score [10] | composite z-score [11] | composite Z-score [12] | composite z-score [13] | composite z-score [14] | composite z-score [15] | composite z-score [16] | composite z-score [17] | composite z-score [18] | composite z-score [19] | composite z-score [20]
1 | C=C(/C(=C/C[C@H](OC(=O)c1ccncc1)c1cccc(OCCO)c1)c1cnc2ccccc2c1)C(C)C | 0.589 | -4.47 | 0.67 | 0.127 | -0.412 | -0.0236 | -0.0011 | 0.0215 | 2.85 | 3.56 | -0.134 | -1.19 (inactive) | 0.0306 | -0.0264 | 0.942 | 0.301 | 1.04 | 1.23 | 1.33 | 0.898
2 | COCCCNC(=O)[C@@]1(c2ccc([N+](=O)[O-])cc2)CC(=O)N(CC23CC4CC(CC(C4)C2)C3)[C@@H]1c1ccc(CO)cc1I | 0.952 | -3.15 | -0.381 | 0.425 | 0.729 | -0.104 | 0.337 | 0.536 | 0.157 | 1.22 | 0.0824 | 0.197 (inactive) | -0.0751 | -0.0561 | 0.126 | 1.61 | 0.159 | 0.745 | -0.348 | 0.905
3 | COCCOC(=O)N1C(=O)[C@@]2(c3cc(C#Cc4ccc(OC)cc4)ccc31)[C@H](C(=O)NC[C@H](O)c1ccccc1)[C@H]1C(=O)O[C@H](c3ccccc3)[C@H](c3ccccc3)N1[C@@H]2c1ccc(OCCO)cc1 | 1.42 | -1.52 | 0.46 | 1.16 | -0.0063 | 0.0031 | 0.0469 | 0.371 | 1.14 | 1.53 | 0.101 | -0.014 (inactive) | 0.0397 | -0.146 | 0.441 | 1.72 | 0.313 | 1.3 | 0.195 | 1.09
4 | [N-]=[N+]=NCc1ccccc1C[C@]1(C(=O)N2CCOCC2)COC(c2ccc(OCCCO)cc2)=N1 | 1.01 | -1.54 | -0.305 | 2.35 | 0.822 | 0.168 | 0.0326 | 1.87 | 2.22 | 0.326 | 0.754 | -0.592 (inactive) | 0.139 | 0.126 | 0.71 | 0.969 | 0.262 | 1.22 | -0.202 | 0.468
5 | COC(=O)[C@@]1(Cc2ccc(OC)cc2)[C@H]2c3cc(C(=O)N4CCCC4)n(Cc4ccc(OC(F)(F)F)cc4)c3C[C@H]2CN1C(=O)c1ccccc1 | -0.0023 | -2.48 | -0.251 | 1.72 | 1.13 | 0.402 | 0.358 | 1.65 | -0.401 | 1.25 | 0.943 | 0.308 (inactive) | 0.142 | 0.194 | -0.0687 | -0.0543 | -0.347 | -0.582 | -0.818 | 1.01
6 | COC(=O)[C@@]1(Cc2ccc(F)cc2)[C@H]2c3cc(C(=O)N4CCCC4)n(CC4CC4)c3C[C@H]2CN1C(=O)c1ccccc1 | 1.39 | -1.94 | 1.29 | 2.43 | 0.701 | 0.0139 | 0.184 | 1.96 | 1.22 | 1.33 | 0.87 | 1.5 (inactive) | 1.07 | 0.416 | 0.765 | 2.99 | 0.888 | 1.3 | -0.621 | 0.553
7 | CCCNC(=O)[C@@]1(Sc2ccc(C)cc2)CC(=O)N(C2CCCCC2)[C@@H]1c1ccc(CO)cc1I | 0.0411 | -2.45 | -0.153 | 1.42 | 0.86 | -0.0242 | 0.768 | 0.757 | 0.982 | 0.231 | 0.207 | 0.73 (inactive) | -0.147 | -0.132 | 0.439 | 1.47 | 0.207 | 0.65 | -0.501 | 0.298
8 | C=CCN1C(=O)[C@]2(O[C@H](CCO)[C@@H]([Si](C)(C)c3ccc(OC)cc3)[C@@H]2C)c2cc(NC(=O)c3ccc(OC)cc3)ccc21 | 1.12 | -5.1 | 0.391 | 0.0503 | 0.631 | -0.102 | -0.0553 | -0.0184 | 0.336 | 0.732 | -0.296 | 0.0866 (inactive) | -0.0017 | -0.108 | 0.216 | 0.13 | 0.0305 | 1.04 | 0.878 | 0.689
9 | O=C1C[C@@](C(=O)NCC(F)(F)F)(c2ccc([N+](=O)[O-])cc2)[C@@H](c2ccc(CO)cc2)N1CC12CC3CC(CC(C3)C1)C2 | 0.913 | -3.33 | 0.309 | 0.835 | 0.569 | 0.0044 | 0.315 | 0.542 | 1.31 | 0.987 | -0.191 | 1.68 (inactive) | 0.6 | 0.0345 | 0.502 | 2.17 | -0.0251 | 1.29 | 0.297 | 1.13
10 | COc1ccc(C#Cc2ccc3c(c2)[C@]2(C(=O)N3)[C@H](C(=O)Nc3nc4ccccc4s3)[C@H]3C(=O)O[C@H](c4ccccc4)[C@H](c4ccccc4)N3[C@@H]2c2ccccc2OCCO)cc1 | 1.18 | -1.67 | 0.282 | 1.55 | 0.436 | -0.0685 | -0.282 | -0.273 | 0.471 | 1.02 | 0.656 | 0.0221 (inactive) | 0.0942 | -0.149 | 0.564 | 1.46 | 0.476 | 1.25 | -0.0198 | 1.13
11 | O=C(CS)NCCCCCCNC(=O)[C@@H]1C[C@@H]2C(=O)NCC(=O)N2[C@@H]1c1ccc(O)cc1 | -1.1 | 0.394 | -0.601 | 1.16 | 0.754 | -0.239 | -0.0035 | 0.0595 | -0.549 | -1.04 | 0.166 | 0.549 (inactive) | -0.397 | -0.183 | 0.68 | 2.94 | -0.136 | -0.477 | -0.134 | -0.434
12 | C=CC[C@H](OC(=O)Nc1ccc(SC)cc1)c1ccc(OCCO)cc1 | -0.833 | 1.34 | -0.952 | -0.316 | 0.461 | -0.0994 | 0.0188 | 1.48 | -0.286 | 0.191 | -0.0497 | 0.154 (inactive) | -0.0321 | -0.0996 | 0.655 | -0.365 | 0.656 | -1.12 | 0.0241 | -0.32
